The list is not random: actives were taken first. Their share in the collection is about 1.8%.
TRPML1 blocker: blocks the human TRPML1 channel | Q9GZU1 | TRPML1-inducible cells, Ca2+ dye fluorescence, FDSS; stronger effect = lower value; inhibition of EC80 agonist-evoked calcium signal | activity change, negative = inhibition, % (concentration not given with the values) | 390,000 compounds, 0.02% hits | AID 624415; in the data active means activity change below about -50%; inconclusive means between about -30% and that limit;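 further: stimulus is agonist 54-4 at its EC80 concentration; on the % scale 0 is the no-effect control and ±100 the full control effect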
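TRPML1-DL cells, Tet-induced overnight (~16 h, 37 °C) at 1,500 cells/well, were loaded with Ca8 no-wash dye plus quencher for 45-90 min at room temperature. Compounds were pinned during FDSS kinetic reading; agonist 54-4 at EC80 (4 uM final) then added.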
TRPML1 agonist: activates the human TRPML1 channel; Q9GZU1; TRPML1-expressing cells, Ca2+ dye fluorescence, FDSS; activation, % (test concentration not listed); 410,000 compounds, 0.12% hits; in the data active means activation above about 50%; inconclusive means mostly about 30% to 49%; further: 0% is about no effect
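Tet-induced TRPML1-DL cells, 1,500 per well, cultured overnight, were loaded with a no-wash Ca2+ dye for 45–90 min. Calcium fluorescence was recorded on the FDSS for 110 s after compound addition, before the EC80 agonist (4 uM 54-4) was added.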
GLP-1R agonist: GLP-1 receptor (human) agonism. P43220. HEK293 GLP-1R CRE-luciferase, luminescence, 4-6 h; cells express a hypersensitive GLP-1R form. Potency, µM (titrated, usually from 45.6 µM), inactives show at the highest dose activation, actives largely listed as activators. 380,000 compounds, 0.007% hits. AID 624172; further: potency means the concentration at half of the fitted maximal effect; % of control where 0% means no effect
Target sequence (P43220 whole entry, looked up): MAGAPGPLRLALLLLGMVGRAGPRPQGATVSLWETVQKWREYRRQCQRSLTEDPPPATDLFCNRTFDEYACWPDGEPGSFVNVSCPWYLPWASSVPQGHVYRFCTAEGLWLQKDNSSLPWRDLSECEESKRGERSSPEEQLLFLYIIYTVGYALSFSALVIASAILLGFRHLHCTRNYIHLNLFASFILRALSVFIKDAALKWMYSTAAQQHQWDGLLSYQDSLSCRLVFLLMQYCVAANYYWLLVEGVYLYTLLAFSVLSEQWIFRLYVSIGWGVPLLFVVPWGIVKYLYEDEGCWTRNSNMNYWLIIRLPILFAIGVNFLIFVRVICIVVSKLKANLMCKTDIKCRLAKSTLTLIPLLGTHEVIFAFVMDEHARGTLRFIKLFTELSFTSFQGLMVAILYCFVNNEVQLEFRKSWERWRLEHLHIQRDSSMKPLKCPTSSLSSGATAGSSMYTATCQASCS
HEK293 tox: cytotoxicity in counter-screen for GLP-1R inverse agonists; AID 624418; 410,000 compounds, 0.13% hits; Potency, µM (titrated, usually from 38.3 µM), for inactives: top-dose activity change, negative = inhibition, most hits filed as inhibitors; HEK293 cAMP-luciferase reporter cells, luminescence, 24 h;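 further: loss of luciferase light is scored as toxicity; potency means the concentration at half of the fitted maximal effect; on the % scale 0 is the no-effect control and ±100 the full control effect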
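Seeding density was 200 cells/uL; after overnight-length (12 h) culture, 23 nL compounds went on for 24 h at 37 °C. Readout used a luciferase detection reagent, luminescence taken after 12 min at room temperature.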
GLP-1R inv ag: GLP-1 receptor (human) inverse agonism. HEK293 GLP-1R CRE-luciferase, luminescence, 24 h; GLP-1R form is constitutively active. Potency, µM (top dose mostly 38.3 µM), for the others: at the top dose activity change, negative = inhibition, most hits filed as inhibitors. 410,000 compounds, 1.6% hits. AID 624417; further: potency means the concentration at half of the fitted maximal effect; on the % scale 0 is the no-effect control and ±100 the full control effect; nearly all actives have a fitted effect of over 55% in size
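GLP-1R inverse agonism mode: basal reporter luminescence in engineered HEK293 cells measured after one day of compound exposure at 37 deg C, with a 12 min room-temperature detection step.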
The depositor's hits bear a star; ? = inconclusive; nt = not tested or not shown. Unless noted, the call rests on the fitted dose curve; in most records, active means well fitted curve in the direction sought with a large enough effect; inconclusive means small, poorly fitted or top-dose-only effect, or another doubt; inactive means no such curve, though single readings can be large; an effect the other way counts as inactive or inconclusive.

SMILES	TRPML1 blocker	TRPML1 agonist	GLP-1R agonist	HEK293 tox	GLP-1R inv ag
CCOc1cc(CNCCO)cc(Br)c1OCc1ccc(Cl)cc1	-1	0	-5%	?	?
O=C(CN1C(=O)c2ccccc2S1(=O)=O)NCCSCc1c(F)cccc1Cl	-14	1	12%	?	9%
c1ccc(COc2ncnc3c2ncn3CCCN2CCN(Cc3cccc4ccccc34)CC2)cc1	nt	nt	-7%	?	3.5µM*
CCCc1nc2ccccc2c(=O)n1-c1ccc(O)cc1	6	3	26%	0%	?
O=C(Nc1ccc(Cl)c(Cl)c1)c1cccc(S(=O)(=O)NCc2cccnc2)c1	9	0	3%	?	11µM*
[2H]c1c([2H])c([2H])c(-c2nc(N3CCCCCC3)sc2C(=O)c2ccccc2)c([2H])c1[2H]	7	1	-1%	15%	2µM*
CCC1CSC(=Nc2ccc(C)cc2)N1C(=O)CN1C(=O)NC2(CCCC2)C1=O (stereo unspecified)	6	0	-9%	?	?
CCc1ccccc1N1CC(c2nc3ccccc3n2CCC2CCCCC2)CC1=O (stereo unspecified)	83	1	nt	?	?
O=P(Nc1ccccc1)(Oc1ccccc1)Oc1ccccc1	1	4	8%	-15%	?
CN(C(=O)CSc1nc2ccc(NC(=O)COc3ccc(Cl)cc3)cc2s1)c1ccccc1	2	1	nt	-9%	5.6µM*
COc1c(C)cc(C(=O)C2CCCN(Cc3ccccn3)C2)cc1C (stereo unspecified)	-4	0	20%	?	2.8µM*
C[C@]12CCC3C(CCC4=CC(=O)CC[C@@H]43)C1CCC2O (stereo partly specified)	nt	nt	4%	nt	nt
CN(CC(=O)Nc1cccc(S(=O)(=O)N2CCOCC2)c1)CC(=O)Nc1ccc(Cl)c(C(F)(F)F)c1	19	0	-18%	?	?
C=C1C(=O)[C@@]23C[C@H]4[C@@H]5[C@@]6(C)CCC[C@@]57[C@@H]2[C@@H](O)[C@@H]1C[C@H]3[C@H]7N4C6	nt	nt	-11%	?	8.9µM*
COc1ccc(N2CCN(CCCNC(=O)c3cnn(-c4ccc(F)cc4)c3-n3cccc3)CC2)cc1	2	2	-10%	6%	?
O=C(NC(=O)c1c(F)cccc1F)Nc1cc(Cl)c(F)c(Cl)c1F	-7	4	-3%	-1%	1%
COc1cccc(C(=O)C2CCCN(Cc3ccccn3)C2)c1 (stereo unspecified)	-21	-1	5%	?	?
CC(C)(C)c1ccc(OCC(=O)Nc2ccc(Cl)cc2C(=O)c2ccccc2)cc1	-10	20	nt	-11%	-4%
Cc1ccc(O)c(Cc2cc(C)cc(Cc3cc(C)ccc3O)c2O)c1	4	1	-1%	?	?
CS(=O)(=O)c1ccc(C2=C(CNC(=O)c3ccc([N+](=O)[O-])cc3)[C@H]3CC[C@@H](C2)N3CCOc2ccccc2)cc1	-13	1	-4%	?	10µM*
O=c1c2ccccc2nc(N2CCCC2)n1-c1ccccc1	6	-1	15%	-9%	3.2µM*
O=c1c2ccccc2nc(-c2ccccc2)n1-c1ccccc1	10	-1	14%	2%	5µM*
Cc1ccc(-n2sc3ccccc3c2=O)cc1	18	3	-3%	10µM*	?
C[C@]12CC[C@@H](O)CC1=CCC1C2CC[C@@]2(C)C1CC[C@@H]2N (stereo partly specified)	-9	0	8%	-14%	11µM*
O=c1c2ccccc2nc(-c2ccccc2)n1-c1ccncc1	-5	0	12%	13%	0%
CCCCc1nc2ccccc2c(=O)n1-c1ccc(O)cc1	-11	-1	27%	-8%	2.2µM*
CC(C)OCCCNC(=O)c1c(N)n(Cc2cccs2)c2nc3ccccc3nc12	1	0	-10%	246%	11µM*
CCc1c(C2(O)CCCCC2)[nH]c2ccc(C(F)(F)F)cc12	31	-1	8%	?	2.2µM*
CC1Oc2cc3c(-c4c(O)cc(O)c5c(O)c6c(cc45)OC(C)C(C)C6=O)c(O)cc(O)c3c(O)c2C(=O)C1C (stereo unspecified)	nt	nt	0%	?	13µM*

Source: PubChem BioAssay (National Center for Advancing Translational Sciences (NCATS))
